Compound activity (PubChem BioAssay)
The list is not random: actives were taken first. Their share in the collection is about 17%.
DT40 TDP1 CPT: qHTS for Inhibitors of human tyrosyl-DNA phosphodiesterase 1 (TDP1): qHTS in cells in presence of CPT; chicken DT40 Tdp1-/-;hTDP1 cells + 20 nM CPT, ATP luminescence, 48 h; Potency, µM (titrated, usually from 46.2 µM), without a hit: at the highest dose activity change, negative = growth inhibition, hits mostly inhibitors; hit rate 12% among 420,000; AID 686979, 2013; further: on the % scale 0 is the no-effect control and ±100 the full control effect; nearly all actives have a fitted effect of over 55% in size
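Cell growth measured by CellTiter-Glo luminescence after a minimum 48 h, 37 C compound exposure with 20 nM CPT in Tdp1-knockout DT40 cells stably expressing hTDP1, seeded 400/well; qHTS titration format.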
TDP1 block: qHTS Assay for Inhibitors of Tyrosyl-DNA Phosphodiesterase (TDP1); recombinant TDP1, AlphaScreen DNA substrate cleavage; Tyrosyl-DNA phosphodiesterase 1 (Homo sapiens), Q9NUW8; Potency, µM (top dose mostly 130 µM), for inactives: at the highest dose activity change, negative = inhibition, actives largely listed as inhibitors; hit rate 0.28% among 350,000; AID 485290, 2010; further: on the % scale 0 is the no-effect control and ±100 the full control effect; nearly all actives have a fitted effect of over 40% in size
Target sequence (Q9NUW8 whole entry, looked up): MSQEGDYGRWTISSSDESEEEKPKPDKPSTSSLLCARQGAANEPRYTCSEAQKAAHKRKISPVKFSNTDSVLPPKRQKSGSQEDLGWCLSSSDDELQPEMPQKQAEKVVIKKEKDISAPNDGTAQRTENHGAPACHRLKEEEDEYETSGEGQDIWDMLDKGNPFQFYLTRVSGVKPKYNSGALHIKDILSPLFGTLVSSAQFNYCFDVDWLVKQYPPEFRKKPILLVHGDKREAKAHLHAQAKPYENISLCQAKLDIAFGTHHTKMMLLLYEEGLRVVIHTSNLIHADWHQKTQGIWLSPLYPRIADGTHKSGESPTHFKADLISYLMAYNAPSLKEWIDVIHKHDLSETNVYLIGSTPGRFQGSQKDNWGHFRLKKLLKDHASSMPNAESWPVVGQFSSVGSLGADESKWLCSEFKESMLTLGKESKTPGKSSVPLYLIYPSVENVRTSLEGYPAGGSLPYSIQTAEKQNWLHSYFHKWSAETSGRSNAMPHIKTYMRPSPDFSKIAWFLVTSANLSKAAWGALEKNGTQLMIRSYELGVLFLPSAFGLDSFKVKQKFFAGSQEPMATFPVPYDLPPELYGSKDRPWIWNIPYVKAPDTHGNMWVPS
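Tdp1 1 nM final; 15 min RT w/ cpd; substrate 15 nM, 5 min; beads 10 ug/ml, 10 min; AlphaScreen read. Neg ctrl: no enzyme.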
TDP1 cell noCPT: qHTS for Inhibitors of human tyrosyl-DNA phosphodiesterase 1 (TDP1): qHTS in cells in absence of CPT; DT40 Tdp1-/- hTDP1 cells, no CPT, ATP luminescence, 48 h; Potency, µM (doses to about 46.2 µM), for inactives: top-dose activity change, negative = growth inhibition, usual class: inhibitors; hit rate 15% among 420,000; AID 686978, 2013; further: on the % scale 0 is the no-effect control and ±100 the full control effect; nearly all actives have a fitted effect of over 55% in size
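Seeded 400 DT40-hTDP1 cells/well (vehicle DMSO, no 20 nM CPT); pinned compounds; ≥48 hr at 37 °C; CellTiter-Glo luminescence as viability measure.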
ClpP mod: qHTS Assay for Activators of ClpP; purified B. subtilis ClpP, FRET peptide cleavage, 20 min; Potency, µM (series often up to 57.5 µM), for inactives: top-dose activity change, negative = active; hit rate 1.9% among 340,000; AID 651965, 2013; active means well fitted falling curve with a large enough effect; inconclusive means small, poorly fitted or top-dose-only effect; inactive means no such curve, though single readings can be large or run the other way; further: the source files actives as falling curves though it sought activators and does not explain the sign; nearly all actives have a fitted effect of over 65% in size
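FRET quenching reversal measured ClpP activation: 10 microg/mL B. subtilis ClpP at pH 8 with the FRET-FV decapeptide, read at 430 nm after 320 nm excitation. The 20-min minus 0-min signal was scaled between DMSO/no-enzyme wells and ADEP (5.8 microM final).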
* hit, by the source's call; ? = inconclusive; nt = no result given; [ ] = another dose, or the depositor's remark. Unless noted, the call rests on the fitted dose curve; in most records, active means well fitted curve in the direction sought with a large enough effect; inconclusive means small, poorly fitted or top-dose-only effect, or another doubt; inactive means no such curve, though single readings can be large; an effect the other way counts as inactive or inconclusive. Potency means the concentration at half of the fitted maximal effect.

SMILES	DT40 TDP1 CPT	TDP1 block	TDP1 cell noCPT	ClpP mod
COc1ccc(NS(=O)(=O)c2cccc(C(=O)N3CCCCCC3)c2)cc1	-19.6%	0.5%	-20.2%	3.4%
COc1ccc(CC(CC(=O)O)C(=O)Nc2ccc(Cl)c(Cl)c2)cc1 (centres undefined)	-1.8%	nt	20.2%	0.3%
O=C(Nc1ccccc1C(=O)NCc1ccccc1)c1ccccc1Br	23.1µM*	-3.0%	?	-2.0%
C=CCNc1nc(NCc2ccc(N(C)C)cc2)c2sc(-c3ccccc3)cc2n1	6.51µM*	nt	5.8µM*	?
O=C1NC(=O)C2(CCCC2c2ccccc2)N1 (centres undefined)	-2.6%	nt	-11.2%	1.6%
COc1ccc(C(=O)Nc2cccc(OC(=O)c3ccc(C)c(C)c3)c2)cc1	-74.9%	0.0%	23.1µM*	-3.0%
Cc1cccc(Oc2ccc(NC(=O)c3ccccc3C(=O)O)cc2)c1	1.2%	5.6%	3.7%	1.6%
CC(C)(C)SCCNS(=O)(=O)c1ccc(F)cc1	-25.0%	-2.0%	?	0.9%
CCOC(=O)C1CCCN(Cc2ccccc2OCC)C1 (centres undefined)	-2.1%	-2.2%	-26.0%	-0.3%
COC(=O)[C@]12CCCCC=C1N(CCc1ccc(OC)c(OC)c1)C(=O)[C@H](CC(=O)NCCc1ccccc1OC)C2	?	nt	18.4µM*	-3.5%
Cc1cccc(OCC(O)Cn2ccnc2C)c1 (centres undefined)	-4.0%	2.6%	-13.7%	-3.6%
Cc1noc(-c2ccc(CSCCC(=O)O)cc2)c1NC(=O)OC(C)c1ccccc1Cl (centres undefined)	nt	7.5%	nt	nt
Cc1cc(C)cc(NC(=O)COC(=O)CN=C2NS(=O)(=O)c3ccccc32)c1	-11.1%	-8.0%	-20.4%	0.4%
COc1ccc(C(O)c2cnc(C)n2Cc2ccccc2)cc1 (centres undefined)	?	nt	18.4µM*	3.3%
NS(=O)(=O)c1ccc(NC(=O)CN2CCN(S(=O)(=O)c3ccc(F)cc3)CC2)cc1	20.6µM*	3.7%	20.6µM*	-0.5%
COc1ccccc1Nc1ncc2c(n1)CCN(CC(C)C)C2	?	-1.2%	?	1.4%
O=C(NCC(c1cccnc1)N1CCN(c2ccccc2F)CC1)C1CCCCC1 (centres undefined)	?	4.2%	10.3µM*	-16.7%
CCC(C(=O)Nc1ccc(C(C)=O)cc1)n1cnc2nc3c(cc2c1=O)CCCC3 (centres undefined)	-23.4%	1.8%	?	-2.0%
CCn1c(COc2cccc(C)c2C)nnc1SCC(=O)N1CCN(c2ccc(OC)cc2)CC1	20.6µM*	-8.0%	20.6µM*	4.2%
CSc1ncccc1C(=O)NCC1Cc2cc(F)cc(-c3cncnc3)c2O1 (centres undefined)	6.8%	nt	-7.7%	nt
CCn1cc2nc(SCc3ccccc3F)n(Cc3ccc(C)cc3)c(=O)c2n1	20.6µM*	0.0%	11.6µM*	-2.2%
Cn1c(=O)n(C)c2cc([N+](=O)[O-])c(N3CCN(C(=O)C(C)(C)C)CC3)cc21	16.4µM*	-6.0%	13µM*	nt
Cc1ccc(CNC(=O)C2CCCN(c3nc4ccccc4n4cccc34)C2)cc1 (centres undefined)	?	0.0%	?	22.4µM*
CCCCCCNc1c(C(=O)OCC)c(=O)[nH]c2ccccc12	16.4µM*	1.0%	?	-1.8%
C=CS(=O)(=O)N(Cc1ccccc1)[C@H](CO)CC(C)C	10µM*	nt	11.2µM*	2.2%
SMILES	DT40 TDP1 CPT	TDP1 block	TDP1 cell noCPT	ClpP mod
C/C(=N\NC(=O)c1ccccc1F)c1ccc2c(c1)Nc1ccccc1S2	5.8µM*	4.4%	23.1µM*	2.7%
COC(=O)/C(=C(/F)SCC(C)=O)C(F)(F)F	nt	-1.1%	nt	nt
COc1ccccc1NS(=O)(=O)c1ccc(C)c(NC(=O)c2ccc(S(=O)(=O)N3CCCCCC3)cc2)c1	?	-1.8%	20.6µM*	1.1%
CC(C)c1c(C(=O)N/N=C/c2ccc(C(F)(F)F)cc2)nnn1-c1nonc1N	14.6µM*	-0.6%	13µM*	-3.2%
COc1ccccc1OCCn1c(=O)n(C)c2ccccc21	-9.3%	0.0%	-18.4%	nt
CCCCN1C(=O)/C(=C2\SC(N3CCCCC3)=NC2=O)c2ccccc21	23.1µM*	14.4%	?	2.4%
CSc1ccc(/C=C/c2nc3ccccc3n2S(=O)(=O)c2ccc(Br)cc2)cc1	14.6µM*	2.3%	10.3µM*	3.8%
COc1ccccc1CNC(=O)c1cc2c(=O)oc3ccc(C)cc3c2s1	3.1%	5.8%	?	3.9%
CCC(C)(C)n1nnnc1C(c1cc(OC)c(OC)c(OC)c1)N1CCN(c2ccccc2)CC1 (centres undefined)	-8.8%	-2.6%	-21.8%	0.3%
O=C(CC1Nc2cccc3cccc(c23)NC1=O)Nc1ccccc1 (centres undefined)	?	8.2%	25.9µM*	-2.0%
CCC(=O)Nc1ccc(/C(C)=N/NC(=O)c2c(-c3ccccc3Cl)noc2C)cc1	?	-2.6%	?	-2.3%
COCc1c(C(=O)Nc2ccc(Cl)cc2F)oc2ccccc12	-10.3%	2.3%	-25.5%	58.2%
COc1ccc(-n2cc(CNC3CCN(C)CC3)c(-c3cccc(F)c3)n2)cc1	14.6µM*	2.7%	14.6µM*	nt
CCN(CC)CCN(C(=O)c1ccc2c(c1)OCCO2)c1nc2cc(C)cc(C)c2s1	14.6µM*	8.9%	?	-2.1%
O=C(C[n+]1cc(-c2ccc(F)cc2)n2c1CCC2)Nc1nc(-c2ccccc2)cs1	?	2.8%	?	0.7%
O=C(Nc1ccc([N+](=O)[O-])cc1Cl)c1cccc([N+](=O)[O-])c1	-17.3%	nt	-29.5%	2.1%
COc1ccc(Cl)cc1C(=O)Nc1cccnc1	3.2%	nt	17.9%	1.7%
COC(=O)[C@@]12C[C@@H](CC(=O)N3CCC(c4ccccc4)CC3)C(=O)N(CCc3ccc(OC)c(OC)c3)C1=CCC(C)(C)C2	?	nt	?	2.3%
COc1ccc(OC)c(NC(=O)Cn2cc(S(=O)(=O)c3ccccc3)c(=O)c3cc(C)ccc32)c1	10.9%	-1.3%	1.8%	-3.1%
CCN1C(=NCCc2ccc([N+](=O)[O-])cc2)N[C@@H](c2ccccc2)[C@H](C(=O)OC)[C@H]1C	?	2.1%	14.6µM*	0.1%
COC(=O)c1ccc2c(=O)n(CCCCCC(=O)NCCNC(C)=O)c(=O)[nH]c2c1	?	nt	-3.6%	-7.4%
COCCCNC(=O)c1ccc(Cn2c(=O)c3ccccc3n(Cc3ccccc3C#N)c2=O)cc1	16.4µM*	3.5%	?	-13.7%
CCCNC(=O)N[C@H]1C=C[C@H](CC(=O)NC2CCCCC2)O[C@@H]1CO	5.1%	nt	?	-3.1%
COc1cccc(NS(=O)(=O)c2ccc3[nH]cc(C(=O)N(C)C4CCCCC4)c(=O)c3c2)c1	-24.3%	nt	?	-19.4%
